# In the supplement of paper PMC8728848:
# This excerpt belongs to a sample that is enriched for the strongest signals.
# B1: PX9896A-bth-573-26-573 (Bacteroides thetaiotaomicron) (protein)
# chain: ETNNLKTKEDMYKYFGTSKSMLTHVYSYMPQGYQLFATSGGIFTEDRYSMRDCASDDGEFGAYADNIQNTNNGNWSPIKTYDDSWTLYRGIRAANSFIAEIAQVDFTRYEHDGQYTNWMKQLKYFPYEARVLRAHYFFELARRYGDIAMPLEVLTEEEANTIGKTPFSEVISFIVSECDDAANNLPDSYVNEPGAEIGRVTKGFAMAVKSKALLYAASKLHNPSMDTELWKKSAKAAIDIINTGLYSLDPQESANNLDSKEVVLMRINGDDSDFEMFNLPLRMTAGTRTSSLIPYSNYPSQNLVDAFETVNGYKVTLENTGWVCEDPAFDPQSPYENRDKRFYRAILANGMSFKDYTIETFKGGADDGIVSQGGSPTGYFLRKYIQEATSFEPGKEAVSKHHWVIYRYAETLLTYAESMVNAFNDVNYTDETYKYSALWAINEVRKNADMPLIPSMGKDEFMERLYNEWRVEFAFEDHRFWDVRRWKIADTTQRELYGVKIEKQADGTFNFYKNLYETRNWRDCMYLYPIPQSELYKNTNLNPQNTGW
# Assays:
# Test in all cases: glycan array binding signal (z-score within array); higher = stronger binding
# Details in all cases: glycan notation: IUPAC condensed, linker removed
# [1] = biological target: Fuc(a1-2)Gal(b1-3)[Fuc(a1-4)]GlcNAc(b1-2)Man(a1-3)[Fuc(a1-2)Gal(b1-3)[Fuc(a1-4)]GlcNAc(b1-2)Man(a1-6)]Man(b1-4)GlcNAc(b1-4)[Fuc(a1-6)]GlcNAc(b1-4)[Fuc(a1-6)]GlcNAc
# Method in brief: (§1)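 Negative Z-scores can be read as non-binding. The Z-score is calculated within each array and then averaged across arrays of one protein sequence at different concentrations or buffers and across linkers. Arrays, 3228 in all, were curated from the Consortium for Functional Glycomics database and kept only where the protein sequence was available.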
# [2] = biological target: Fuc(a1-2)Gal(b1-4)GlcNAc(b1-3)Gal(b1-4)GlcNAc
# Method in brief: as §1
# [3] = biological target: Fuc(a1-2)Gal(b1-4)GlcNAc(b1-3)GalNAc
# Method in brief: as §1
# [4] = biological target: Fuc(a1-2)[Gal(a1-3)]Gal(b1-3)GlcNAc(b1-2)Man(a1-3)[Fuc(a1-2)[Gal(a1-3)]Gal(b1-3)GlcNAc(b1-2)Man(a1-6)]Man(b1-4)GlcNAc(b1-4)GlcNAc
# Method in brief: as §1
# [5] = biological target: Fuc(a1-2)[Gal(a1-3)]Gal(b1-4)Glc
# Method in brief: as §1
# [6] = biological target: Fuc(a1-2)[Gal(a1-3)]Gal(b1-4)GlcNAc(b1-6)GalNAc
# Method in brief: as §1
# [7] = biological target: Fuc(a1-2)[Gal(a1-3)]Gal(b1-4)[Fuc(a1-3)]Glc
# Method in brief: as §1
# [8] = biological target: Fuc(a1-2)[GalNAc(a1-3)]Gal(b1-3)GalNAc(a1-3)[Fuc(a1-2)]Gal(b1-4)GlcNAc
# Method in brief: as §1
# [9] = biological target: Fuc(a1-3)[Gal3S(b1-4)]GlcNAc
# Method in brief: as §1
# [10] = biological target: Fuc(a1-3)[Gal3S(b1-4)]GlcNAc6S
# Method in brief: as §1
# Fuc(a1-4)GlcNAc = biological target: Fuc(a1-4)GlcNAc
# Method in brief: as §1
# [11] = biological target: Gal(a1-3)Gal(b1-4)[Fuc(a1-3)]GlcNAc(b1-2)Man(a1-3)[Gal(a1-3)Gal(b1-4)[Fuc(a1-3)]GlcNAc(b1-2)Man(a1-6)]Man(b1-4)GlcNAc(b1-4)GlcNAc
# Method in brief: as §1
# [12] = biological target: Gal(a1-3)[Gal(a1-4)]Gal(b1-4)GlcNAc
# Method in brief: as §1
# [13] = biological target: Gal(b1-3)GalNAc(a1-3)[Fuc(a1-2)]Gal(b1-4)Glc
# Method in brief: as §1
# [14] = biological target: Gal(b1-3)GalNAc(b1-4)Gal(b1-4)Glc
# Method in brief: as §1
# [15] = biological target: Gal(b1-3)GlcNAc(b1-3)Gal(b1-4)GlcNAc(b1-2)[Gal(b1-3)GlcNAc(b1-3)Gal(b1-4)GlcNAc(b1-6)]Man(a1-6)[Gal(b1-3)GlcNAc(b1-3)Gal(b1-4)GlcNAc(b1-2)Man(a1-3)]Man(b1-4)GlcNAc(b1-4)[Fuc(a1-6)]GlcNAc
# Method in brief: as §1
# [16] = biological target: Gal(b1-3)GlcNAc(b1-6)[Gal(b1-3)]GalNAc
# Method in brief: as §1
# [17] = biological target: Gal(b1-4)GlcNAc(b1-2)Man(a1-3)[GlcNAc(b1-2)Man(a1-6)]Man(b1-4)GlcNAc(b1-4)GlcNAc
# Method in brief: as §1
# [18] = biological target: Gal(b1-4)GlcNAc(b1-2)Man(a1-6)[GlcNAc(b1-2)Man(a1-3)]Man(b1-4)GlcNAc(b1-4)GlcNAc
# Method in brief: as §1
# [19] = biological target: Gal(b1-4)GlcNAc(b1-2)[Gal(b1-4)GlcNAc(b1-6)]Man(a1-6)[GlcNAc(b1-4)][Gal(b1-4)GlcNAc(b1-2)[Gal(b1-4)GlcNAc(b1-4)]Man(a1-3)]Man(b1-4)GlcNAc(b1-4)[Fuc(a1-6)]GlcNAc
# Method in brief: as §1
# [20] = biological target: Gal(b1-4)GlcNAc(b1-3)Gal(b1-3)GalNAc
# Method in brief: as §1
# [21] = biological target: Gal(b1-4)GlcNAc(b1-3)Gal(b1-4)GlcNAc(b1-2)[Gal(b1-4)GlcNAc(b1-3)Gal(b1-4)GlcNAc(b1-6)]Man(a1-6)[Gal(b1-4)GlcNAc(b1-3)Gal(b1-4)GlcNAc(b1-2)Man(a1-3)]Man(b1-4)GlcNAc(b1-4)GlcNAc
# Method in brief: as §1
# [22] = biological target: Gal(b1-4)GlcNAc(b1-3)Gal(b1-4)GlcNAc(b1-3)Gal(b1-4)GlcNAc(b1-3)Gal(b1-4)GlcNAc(b1-2)Man(a1-3)[Gal(b1-4)GlcNAc(b1-3)Gal(b1-4)GlcNAc(b1-3)Gal(b1-4)GlcNAc(b1-3)Gal(b1-4)GlcNAc(b1-2)Man(a1-6)]Man(b1-4)GlcNAc(b1-4)GlcNAc
# Method in brief: as §1
# [23] = biological target: Gal(b1-4)GlcNAc(b1-3)Gal(b1-4)GlcNAc(b1-3)Gal(b1-4)GlcNAc(b1-3)Gal(b1-4)GlcNAc(b1-3)Gal(b1-4)GlcNAc(b1-2)Man(a1-3)[Gal(b1-4)GlcNAc(b1-3)Gal(b1-4)GlcNAc(b1-3)Gal(b1-4)GlcNAc(b1-3)Gal(b1-4)GlcNAc(b1-3)Gal(b1-4)GlcNAc(b1-2)Man(a1-6)]Man(b1-4)GlcNAc(b1-4)GlcNAc
# Method in brief: as §1
# Gal6S(b1-3)GlcNAc6S = biological target: Gal6S(b1-3)GlcNAc6S
# Method in brief: as §1
# [24] = biological target: GalNAc(b1-4)GlcNAc(b1-3)GalNAc(b1-4)GlcNAc
# Method in brief: as §1
# GalNAc3S(b1-4)GlcNAc3S = biological target: GalNAc3S(b1-4)GlcNAc3S
# Method in brief: as §1
binder,measurement,setting,value
B1,glycan array binding signal (z-score),[1],0.845
same,glycan array binding signal (z-score),[2],-0.815
same,glycan array binding signal (z-score),[3],0.126
same,glycan array binding signal (z-score),[4],5.75
same,glycan array binding signal (z-score),[5],-0.838
same,glycan array binding signal (z-score),[6],-0.304
same,glycan array binding signal (z-score),[7],-1.01
same,glycan array binding signal (z-score),[8],0.607
same,glycan array binding signal (z-score),[9],-0.437
same,glycan array binding signal (z-score),[10],8.17
same,glycan array binding signal (z-score),Fuc(a1-4)GlcNAc,0.243
same,glycan array binding signal (z-score),[11],2.9
same,glycan array binding signal (z-score),[12],3.79
same,glycan array binding signal (z-score),[13],-0.889
same,glycan array binding signal (z-score),[14],-0.458
same,glycan array binding signal (z-score),[15],3.52
same,glycan array binding signal (z-score),[16],0.949
same,glycan array binding signal (z-score),[17],3.74
same,glycan array binding signal (z-score),[18],4.65
same,glycan array binding signal (z-score),[19],0.323
same,glycan array binding signal (z-score),[20],-0.185
same,glycan array binding signal (z-score),[21],5.18
same,glycan array binding signal (z-score),[22],0.219
same,glycan array binding signal (z-score),[23],0.845
same,glycan array binding signal (z-score),Gal6S(b1-3)GlcNAc6S,3.99
same,glycan array binding signal (z-score),[24],-0.28
same,glycan array binding signal (z-score),GalNAc3S(b1-4)GlcNAc3S,-0.744
